Screening results deposited in PubChem by Pan Lab, Icahn School of Medicine at Mount Sinai.
RBX1-CUL1 inh – inhibitors of human ROC1-CUL1 ubiquitin ligase activity; actives 0.6% (n = 140,000); inhibition, % at 10 µM; in vitro K48 di-Ub FRET, acceptor:donor ratio, 45 min; in the data active means inhibition above about 25%
Target sequence (P62877 whole entry, looked up): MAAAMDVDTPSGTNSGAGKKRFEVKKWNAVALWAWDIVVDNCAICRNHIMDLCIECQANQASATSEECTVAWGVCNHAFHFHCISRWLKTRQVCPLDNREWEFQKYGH
Target sequence (Q13616 whole entry, looked up): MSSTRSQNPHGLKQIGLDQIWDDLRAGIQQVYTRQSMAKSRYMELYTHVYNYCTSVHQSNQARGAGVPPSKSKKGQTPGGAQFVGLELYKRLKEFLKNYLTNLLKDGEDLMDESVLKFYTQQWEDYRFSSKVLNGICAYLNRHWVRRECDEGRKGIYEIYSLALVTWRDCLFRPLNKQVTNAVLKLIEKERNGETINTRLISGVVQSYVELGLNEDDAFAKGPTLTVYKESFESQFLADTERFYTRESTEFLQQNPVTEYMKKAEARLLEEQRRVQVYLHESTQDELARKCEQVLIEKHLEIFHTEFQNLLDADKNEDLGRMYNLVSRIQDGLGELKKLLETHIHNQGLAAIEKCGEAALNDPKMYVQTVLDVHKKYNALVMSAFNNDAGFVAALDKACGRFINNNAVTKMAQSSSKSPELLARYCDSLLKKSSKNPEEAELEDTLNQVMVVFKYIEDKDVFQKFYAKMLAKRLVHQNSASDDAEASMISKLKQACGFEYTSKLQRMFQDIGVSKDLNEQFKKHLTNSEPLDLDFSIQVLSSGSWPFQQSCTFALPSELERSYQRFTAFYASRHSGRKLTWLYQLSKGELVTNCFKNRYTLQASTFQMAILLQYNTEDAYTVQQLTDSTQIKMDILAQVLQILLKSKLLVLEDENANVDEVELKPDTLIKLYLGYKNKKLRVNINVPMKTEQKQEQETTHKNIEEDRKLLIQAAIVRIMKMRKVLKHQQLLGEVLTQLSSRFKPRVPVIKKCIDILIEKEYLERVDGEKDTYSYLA
The depositor's hits bear a star. This excerpt belongs to a sample that is enriched for hits.

SMILES	RBX1-CUL1 inh
Cc1cccc(C)c1NS(=O)(=O)c1ccc2c(c1)[C@H]1C=CC[C@H]1[C@@H](c1ccc(Cl)cc1)N2	8
O=C(O)COc1ccc(Br)cc1/C=C1\SC(=O)N(Cc2ccc(F)cc2)C1=O	1
O=C1c2cccc3cccc(c23)C(=O)C1Sc1ccccc1	99*
COCCNC(=O)c1cnn2c1NC(c1ccc(OC)cc1)CC2C(F)(F)F (stereo not given)	-2
Cc1ccc(NC(=O)/C=C/c2ccc(C)o2)c(C)c1	0
O=C(COc1ccccc1)Nc1ccc(N2CCN(C(=O)c3cccs3)CC2)c(Cl)c1	5
COC(=O)c1c(C)sc(-c2c(-c3cccc(OC)c3)[nH]c3c2c(=O)[nH]c(=O)n3C)c1O	24
CC(C)=C1C2C=CC1C(C(=O)NCc1ccco1)C2C(=O)O (stereo not given)	8
Cc1ccc(NC(=O)/C=C/c2ccc(C)o2)c(Br)c1	63*
O=S(=O)(O)c1cccnc1Nc1cccc(C(F)(F)F)c1	-7
CNc1ncnc(Sc2c(Br)c(=O)n(C)c(=O)n2C)c1N	81*
CCOC(=O)c1c(C)sc(-c2c(-c3ccc(OC)c(F)c3)[nH]c3[nH]c(=O)[nH]c(=O)c23)c1O	4
COc1cc2c(cc1OC)C(c1cccc([N+](=O)[O-])c1)N(C(=O)COc1cccc3ccccc13)CC2 (stereo not given)	3
O=C1/C(=C\c2cn(Cc3ccc(F)cc3)c3ccccc23)SC(=Nc2ccccc2)N1CCc1ccccc1	-1
C=CCN1C(=O)/C(=C\c2ccc(C(=O)O)cc2)SC1=Nc1nnc(C)s1	6
Cc1oc(-c2ccoc2)nc1CN1CCCC1c1nccs1 (stereo not given)	-6
O=C(CC1CCC1)Nc1ccc2c(c1)oc1ccccc12	-7
O=C(O)c1ccc(Cl)c(-c2ccc(/C=N/Nc3ccccc3)o2)c1	2
CCCCCC(=O)N(CN1C(=O)c2ccccc2C1=O)c1cc(C)ccc1C	-2
O=C1C(Cl)=C(N2CCN(S(=O)(=O)c3ccc(Cl)cc3)CC2)C(=O)c2ccccc21	1
Cc1ccccc1C(=O)Nc1nc2ccccc2s1	8
Cc1ccc(C)n1-c1cc(C(=O)O)ccc1Cl	101*
Nc1nc(N)c2sc3nc(-c4cccs4)cc(-c4ccc(F)cc4)c3c2n1	6
N#Cc1c(N)nc(SCC(=O)c2ccc(O)c(O)c2)c(C#N)c1-c1ccc(OCc2ccccc2)cc1	-8
COc1cccc(/C=C2\SC(=Nc3cccc(Cl)c3C)NC2=O)c1OCC(=O)O	2
SMILES	RBX1-CUL1 inh
Cc1cc(C(=O)N2CCN(c3cccc(C)c3C)CC2)no1	-1
CCc1ccc(N=C2CC(=O)CC(c3ccc(OC)c(OC)c3)C2)cc1 (stereo not given)	-1
CCN1c2ccccc2C=C(Br)C1C(Cl)(Cl)Cl (stereo not given)	2
Cc1ccc(NC(=O)c2ccc(Cl)cc2Cl)c(S(=O)(=O)O)c1	96*
Cc1ccccc1OCC(=O)NC(C(=O)N/N=C/c1ccc(OCc2ccccc2C#N)cc1)C(C)C (stereo not given)	96*
COc1cc(/C=C2\C(=O)NN(c3ccccc3)C2=O)cc(Br)c1OC(=O)C12CC3CC(CC(C3)C1)C2	27*
COc1cc(/C=C2\C(=O)NC(=O)N(c3cc(C)cc(C)c3)C2=O)cc(Br)c1O	7
Fc1ccccc1C1Oc2ccccc2C2CC(c3cccs3)=NN21 (stereo not given)	0
NC(=O)C1CCN(C(=O)c2cc3cc(Br)ccc3oc2=O)CC1	4
Cn1ncc(N2CCC(CNC(=O)CC3=CCCCC3)C2)cc1=O (stereo not given)	-3
CC1=NNC(=O)C1N=Nc1c(C)n(C)n(-c2ccccc2)c1=O (stereo not given)	39*
CC(=O)c1ccccc1Sc1ccc(Cl)cc1	8
COc1ccc(N2C(=N)C(C#N)C(c3cc(CN4CCOCC4)cs3)C3=C2CCCC3=O)cc1 (stereo not given)	-3
COc1ccccc1OC(=O)c1cccc(F)c1	8
CCCC1CCc2c(sc(NC(=O)c3cc(C)on3)c2C(N)=O)C1 (stereo not given)	-3
O=C(O)c1ccccc1C(=O)OC1C=CC2C1C1C=CC2C12OCCO2 (stereo not given)	-2
c1ccc(-c2cc3ccccn3c3cccc2-3)cc1	93*
Cc1ccccc1NC(=O)c1ccc(C2CCCN2)s1 (stereo not given)	6
CC(C)CNC(=O)c1coc(COc2cccc3cccnc23)n1	6
O=C1C=C(N2CCOCC2)c2ccccc2C1=O	76*
CCOC(=O)c1ccc(N=C2S/C(=C/c3cc(OC)c(OC)c(OC)c3)C(=O)N2CC)cc1	4
Cc1ccc([C@@H]2Nc3c(ccc(C(=O)O)c3C)[C@@H]3C=CC[C@@H]32)cc1	97*
COc1cc(/C=C2/C(=O)N(c3ccccc3)N=C2C)ccc1OCc1ccc(F)cc1	10
CCN1C(=O)S/C(=C/c2cccn2C)C1=O	-6
CCn1c(SCC(=O)Nc2cccc(C)c2C)nnc1-c1ccc(N)cc1	-2
SMILES	RBX1-CUL1 inh
CCCSCCCNC(=O)Cn1c(-c2cccs2)cc2ccccc21	-3
COc1ccccc1C1C2=C(N=c3s/c(=C\c4ccccc4O)c(=O)n31)c1ccccc1CC2 (stereo not given)	-7
O=C1NN(c2ccc(I)cc2)C(=O)/C1=C\c1cccs1	4
COc1ccc2c(=O)c(=O)c2c1	72*
O=C(COC(=O)c1ccc2c(c1)OCCO2)c1ccc(Cl)cc1	-8
CC(=O)NC(NCCOC12CC3CC(CC(C3)C1)C2)(C(F)(F)F)C(F)(F)F	-1
CC(C)Oc1ccc(C(=O)Nc2cccnc2)cc1	-10
CN(C)/C=C1\C(=O)N(c2c(Cl)cccc2Cl)c2cc(C=C(C#N)C#N)ccc21	34*
Cc1nn2c3ccccc3n(C)c2c1C(=O)/C=C/c1ccccn1	2
O=C(O)C1CC=CCC1C(=O)Nc1ccccc1F (stereo not given)	-4
CCOC(=O)c1ccc(NCc2cc(Br)c(OCc3ccc(Cl)cc3Cl)c(OCC)c2)cc1	-14
CCC(CC)c1nn2c(N)c(C=C3C=CC(=O)C(OC)=C3)c(=O)nc2s1	12
CCc1ccccc1-n1c(C)cc(/C=C2\C(=O)NC(=O)N(c3ccccc3)C2=O)c1C	-4
NC(=O)c1ccccc1OCCOc1ccccc1	18
COc1ccc(-c2cnnc(NCC(c3ccccc3)N3CCCCC3)n2)cc1 (stereo not given)	8
O=C1CC(CSc2nc3ccccc3[nH]2)=NC(=O)N1	11
CC(=O)Nc1ccc(-n2cccc2)cc1	-3
C=CCn1c(=O)c2c(nc3n2CCCN3c2cccc(C)c2)n(C)c1=O	1
COc1ccc(C=C2C(=O)c3ccccc3C2=O)cc1C	11
O=C1Nc2ccc(Br)cc2/C1=C/c1cc(O)c(O)c(Br)c1	66*
O=C(O)CSc1cc(NS(=O)(=O)c2ccc3ccccc3c2)c2ccccc2c1O	89*
Cc1ccc2c(c1)C(=O)C(C(c1ccc(N(C)C)cc1)C1C(=O)Oc3ccc(C)cc3C1=O)C(=O)O2 (stereo not given)	-6
CCOc1cc(/C=C2\C(=O)NN(c3ccccc3)C2=O)cc(Cl)c1OCc1ccc(Cl)cc1	7
CN1C(=O)C(=Cc2cc(Br)c(N(C)C)o2)C(=O)N(C)C1=O	0
O=C1S/C(=C\c2ccccc2)C(=O)N1Cc1ccc(F)cc1	5
CN(C)c1ccc(/C=C\c2ccccc2)cc1	4
Oc1c(Cl)c(Cl)c2c(c1Cl)CC(Nc1ccc3ncccc3c1)O2 (stereo not given)	81*
